ChEMBL document CHEMBL1157539, “Thousands of chemical starting points for antimalarial lead identification” (Nature, 2010)
“And” between values parts separate entries of the source, which are not always exact repeats. Identical values can stand only once.

How the values were obtained:
Format in all cases: functional
Plasmodium falciparum [1] = experiment: GSK_TCMDC: Inhibition of Plasmodium falciparum 3D7 in whole red blood cells, using parasite LDH activity as an index of growth. Test compounds present at 2uM
Plasmodium falciparum [2] = experiment: GSK_TCMDC: Inhibition of Plasmodium falciparum Dd2 in whole red blood cells, using parasite LDH activity as an index of growth. Test compounds present at 2uM
HepG2 = experiment: GSK_TCMDC: Percent inhibition of human HepG2 cell line. Test compounds present at 10uM.

Compound | Inhibition (Plasmodium falciparum [1]) | Inhibition (Plasmodium falciparum [2]) | Inhibition (HepG2) [%]
CC1=C(C(=O)Nc2cc3cn[nH]c3cc2F)C(c2cccc(O)c2F)CC(=O)N1 (centres undefined) | 97% | 98% | 1
CN1CCN(CCCN(Cc2ccc(-c3cccc(CNCc4ccc5c(c4)OCO5)c3)cc2)C(=O)NC2CCCCC2)CC1.O=C(O)C(F)(F)F | 95% | 92% | 31
COc1cccc2c(NN=Cc3cccc(Cl)c3)cc(C)nc12 | 100% | 75% | 3
O=C(Nc1ccc(Cl)cc1F)N[C@H]1CCN(CCCCCNC(=O)C2CC2c2ccc(Cl)c(Cl)c2)C1 (some centres undefined) | 87% | 0% | 29
Cc1cc(Nc2ccnc(-c3ccc(Cl)cc3)n2)ccn1 | 94% | 23% | 6
CC(C)c1ccc(S(=O)(=O)Nc2cccc(CCN3CCC(N4CCCCC4)CC3)c2)cc1 | 100% | 35% | 37
O=C(O)C(F)(F)F.O=S(=O)(NCCN1CCCC1)c1ccc(-c2ccc(CNCc3ccccc3)cc2)s1 | 94% | 17% | 34
COCCCNC(=N)c1ccc(NC(=O)c2ccc(C(=O)Nc3ccc(C(=N)NCCCOC)cc3)cc2)cc1.Cl | 100% | 99% | 33
NC1=NC(c2ccccc2)(c2cccc(O)c2)C(=O)N1CCCc1ccccc1 (centres undefined) | 85% and 98% | 38% and 93% | 0
Cl.O=C(Nc1ccc(C(=O)OCC2CCCN3CCCCC23)cc1)c1ccc([N+](=O)[O-])cc1 (centres undefined) | 95% | 25% | 5
O=C(NCCNc1noc(-c2sccc2Br)n1)c1ccc(Cl)cc1 | 93% | 1% | 0
Cc1cc(N2CCCC2)nc(Nc2ccc(NC(=O)c3ccc(Br)o3)cc2)n1 | 99% | 57% | 17
Cc1cccc2nc(-c3cccc(-c4cccc(CNCc5ccccc5)c4)c3)[nH]c12.O=C(O)C(F)(F)F | 100% | 56% | 3
O=C(Nc1cccc(-c2cccc(-c3nc4cc(F)ccc4[nH]3)c2)c1)c1c[nH]cn1 | 100% | 87% | 13
N#Cc1ccc(N/C(=N\c2ccc(-c3ccccc3)cc2)NCCc2c[nH]c3ccccc23)c(O)c1 | 96% | 75% | 6
COc1ccc(-c2cccc(NC(=O)c3cccc(C#N)c3)c2)cc1CN1CCNCC1.O=C(O)C(F)(F)F | 100% | 15% | 27
CN(C)CCCc1cc2c(cc1Cl)CCN2C(=O)Nc1ccc(-c2ccncc2)c2ccccc12 | 94% | 0% | 4
Cl.O=[N+]([O-])c1cccc(-c2nc3cc(C4=NC5CCCCC5N4)ccc3[nH]2)c1 (centres undefined) | 100% | 81% | 4
O=C(O)C(F)(F)F.O=c1[nH]c2ccc(Nc3nccc(NCCc4ccccc4)n3)cc2[nH]1 | 100% | 6% | 0
Cc1ccc(OCC2CCN(c3ncc(C(=O)NCCCN4CCCC4=O)cc3Cl)CC2)cc1 | 94% | 71% | 7
O=C(Nc1ccccc1)N(Cc1cccc(-c2cccc(CNCc3ccc4c(c3)OCO4)c2)c1)C1CCN(Cc2ccccc2)CC1.O=C(O)C(F)(F)F | 100% | 84% | 96
O=C(/C=C/c1ccc(Cl)c(Cl)c1)NC1CCN(CCNC(=O)c2cccc(Cl)c2)CC1.O=C(O)C(F)(F)F | 100% | 45% | 22
NC(=O)c1cc2nc(Nc3ccc(F)cc3)nc(Nc3ccc(S(N)(=O)=O)cc3)c2[nH]1.O=CO | 100% | 99% | 2
CCc1c(CCNCCCCCCNCCc2ccc(OC)c(OC)c2CC)ccc(OC)c1OC.Cl | 100% | 1% | 58
COc1ccc(CN(C)CCCOc2ccc(NC(=O)C=Cc3ccc(C(C)(C)C)cc3)cc2)cc1OC | 100% | 87% | 14
O=C1c2cc(I)ccc2SC1c1ccccc1 (centres undefined) | 96% | 98% | 0
CCn1c(-c2nonc2N)nc2c(-c3cccc(NC(=O)Nc4ccc(C(F)(F)F)cc4)c3)ncc(OCCCN)c21.O=C(O)C(F)(F)F | 94% | 63% | 36
Cl.N#Cc1ccc2c(c1)CCN(CCC1CCC(NC(=O)Nc3ccncc3)CC1)C2 (centres undefined) | 85% | 3% | 6
